This is a sample that favours compounds with a hit; in the whole collection about 1.6% have one here.
OPRM1-OPRD1 inv – inverse agonist of human OPRM1-OPRD1 heterodimerization | AID 504357 | cell-based MOR-DOR heterodimer luminescence, inverse agonism | inhibition, % at 9.3 µM | P35372+P41143 | 340,000 compounds, 0.21% hits; in the data active means inhibition above about 22%, passing the limit was not always enough
Target sequence (P35372 whole entry, looked up): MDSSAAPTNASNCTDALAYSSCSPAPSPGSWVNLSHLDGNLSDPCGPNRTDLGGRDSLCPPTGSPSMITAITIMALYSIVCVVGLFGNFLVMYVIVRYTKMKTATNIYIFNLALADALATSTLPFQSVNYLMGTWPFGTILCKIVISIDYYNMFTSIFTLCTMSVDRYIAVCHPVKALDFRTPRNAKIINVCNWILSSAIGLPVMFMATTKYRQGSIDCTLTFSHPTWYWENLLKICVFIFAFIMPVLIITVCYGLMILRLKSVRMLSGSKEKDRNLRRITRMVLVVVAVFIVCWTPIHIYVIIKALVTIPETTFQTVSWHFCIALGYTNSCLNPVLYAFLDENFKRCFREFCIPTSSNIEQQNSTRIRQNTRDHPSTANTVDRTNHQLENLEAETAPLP
Target sequence (P41143 whole entry, looked up): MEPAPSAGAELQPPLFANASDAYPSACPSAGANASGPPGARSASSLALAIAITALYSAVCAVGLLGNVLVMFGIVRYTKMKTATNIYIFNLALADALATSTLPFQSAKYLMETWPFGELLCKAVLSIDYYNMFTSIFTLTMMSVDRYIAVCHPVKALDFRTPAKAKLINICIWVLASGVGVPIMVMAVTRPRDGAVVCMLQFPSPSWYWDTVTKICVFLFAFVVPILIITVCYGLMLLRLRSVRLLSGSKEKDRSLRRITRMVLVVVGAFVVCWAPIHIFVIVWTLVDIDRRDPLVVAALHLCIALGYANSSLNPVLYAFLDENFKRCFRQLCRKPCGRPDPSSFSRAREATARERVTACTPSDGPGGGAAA
MOR-DOR ag-1 – agonists of human mu-delta opioid receptor heterodimerization; P35372+P41143; activation, % at 9.3 µM; 340,000 compounds, 0.3% hits; cells, OPRM1-OPRD1 heterodimerization, luminescence; AID 504326
m5-HT2A agonist – mouse HTR2A agonism via beta-arrestin recruitment. P35363. 360,000 compounds, 0.66% hits. CHO-K1 mHTR2A beta-arrestin complementation, luminescence; percent of 30 µM serotonin response. activation, % at 7.6 µM;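 active means activation above a run cutoff, the mean activation of all tested compounds plus 3 SD, cut at about 14% in these data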
HTR5A ag ctr – counter-screen for OPRM1-OPRD1 agonists: human HTR5A agonism; HTR5A agonist assay, luminescence, cell-based; activation, % at 9.3 µM; 340,000 compounds, 0.61% hits; in the data active means activation mostly above about 9.5%, no sharp cut-off; inactive means mostly below about 7.6%
HTR5A inv ctr – inverse agonist of human HTR5A in OPRM1-OPRD1 counter-screen. HTR5A cell line, luminescence, inverse agonism. inhibition, % at 9.3 µM. 340,000 compounds, 0.083% hits. AID 504634; in the data active means inhibition mostly above about 23%, no sharp cut-off; inactive means mostly below about 18%
MOR-DOR ag-2 – opioid heterodimer agonism, HTR5A counter-screen | shares compounds with HTR5A ag ctr | U2OS counter-screen cells, complementation luminescence, 3 h | activation, % at 9.3 µM | 800 compounds, 13% hits | AID 504913
HTR5A ag confirm – confirmation of human HTR5A agonists; 800 compounds, 17% hits; activation, % at 9.3 µM; HTR5A agonist cell assay, luminescence; shares compounds with HTR5A ag ctr; in the data active means activation above about 17%
Of the large screens only hits and unclear results are named; the others gave an inactive call (follow-up assays come after a bar, where shown); ! = not active in a repeat. Unless noted, no stated cut-off is given here; in the data, active means activation above about 18%; inactive means the rest.

COc1ccc(NC(=O)C2(C)CCN2Cc2ccc(OC)c3ccccc23)cc1OC (stereo not drawn)	none (no result: OPRM1-OPRD1 inv, MOR-DOR ag-1, HTR5A ag ctr, HTR5A inv ctr)
O=C1NCCCC1C(=O)Nc1cccc(C(F)(F)F)c1 (stereo not drawn)	HTR5A ag ctr 21.9 | MOR-DOR ag-2 inactive | HTR5A ag confirm inactive
CCCCCCCCCCOC(=O)Cn1c(COc2ccc(OC)cc2)[n+](C)c2ccccc21	HTR5A ag ctr 12.4 | MOR-DOR ag-2 inactive | HTR5A ag confirm inactive
CC1(c2nc3ccccc3[nH]2)CCC2=Nc3ccccc3CN21 (stereo not drawn)	none (no result: OPRM1-OPRD1 inv, MOR-DOR ag-1, HTR5A ag ctr, HTR5A inv ctr)
Cc1ccc(C(=O)N2CCCC(N3CCN(c4cccc(C(F)(F)F)c4)CC3)C2)s1 (stereo not drawn)	HTR5A ag ctr 14.6 | MOR-DOR ag-2 inactive | HTR5A ag confirm inactive
Cc1cccc(Nc2nc(N)nc(CCl)n2)c1	HTR5A ag ctr 19.5 | MOR-DOR ag-2 21.1 | HTR5A ag confirm 30.9
CCc1ccc2[nH]c(=O)c(CN(Cc3ccc4c(c3)OCO4)Cc3nnnn3C3CCCC3)cc2c1	HTR5A ag ctr 18.5 | MOR-DOR ag-2 inactive | HTR5A ag confirm inactive
CCCCC(=O)Nc1nnn(CCC)n1	none
C(=C\c1ccccc1)/CN1CCN(C(c2cccc3ccccc23)c2nnnn2C2CCCC2)CC1 (stereo not drawn)	none (no result: OPRM1-OPRD1 inv, MOR-DOR ag-1, HTR5A ag ctr, HTR5A inv ctr)
Cc1onc(-c2ccccc2Cl)c1C(=O)NCCN1Cc2ccccc2C1=O	HTR5A ag ctr 29.2 | MOR-DOR ag-2 inactive | HTR5A ag confirm inactive
COc1cccc(Nc2nc(C(N)Cc3ccccc3)cs2)n1 (stereo not drawn)	none (no result: OPRM1-OPRD1 inv, MOR-DOR ag-1, HTR5A ag ctr, HTR5A inv ctr)
COc1ccc(OC)c(Nc2nc(N)nc(CCl)n2)c1	HTR5A ag ctr 17.4 | MOR-DOR ag-2 inactive | HTR5A ag confirm inactive
COc1cccc(C(NC(C)=O)c2nc(-c3ccc(F)cc3OC)cs2)c1 (stereo not drawn)	none (no result: OPRM1-OPRD1 inv, MOR-DOR ag-1, HTR5A ag ctr, HTR5A inv ctr)
O=C(NCCc1c[nH]c2ccccc12)c1cc([N+](=O)[O-])cc([N+](=O)[O-])c1	HTR5A ag ctr 65.0 | MOR-DOR ag-2 inactive | HTR5A ag confirm 69.0
CC1=CC(C)(C)N2C(=O)C3(NCCc4c3[nH]c3ccccc43)c3cc(C)cc1c32 (stereo not drawn)	HTR5A ag ctr 16 | MOR-DOR ag-2 32 | HTR5A ag confirm inactive
C(=NNc1nnn(Cc2ccccc2)n1)c1ccccc1	none (no result: OPRM1-OPRD1 inv, MOR-DOR ag-1, HTR5A ag ctr, HTR5A inv ctr)
Cc1cc(OC(C)C(=O)NC2CC(C)(C)NC(C)(C)C2)c2c(C)c(C)c(=O)oc2c1 (stereo not drawn)	none (no result: OPRM1-OPRD1 inv, MOR-DOR ag-1, HTR5A ag ctr, HTR5A inv ctr)
COc1ccccc1Cc1c(-c2ccc(Cl)cc2)nc2ccc(Br)cn12	none (no result: OPRM1-OPRD1 inv, MOR-DOR ag-1, HTR5A ag ctr, HTR5A inv ctr)
COc1ccc(Cl)cc1NC(=O)NCc1ccccn1	HTR5A ag ctr 17.2 | MOR-DOR ag-2 inactive | HTR5A ag confirm inactive
COC(=O)C1=C/C=C\CN(C(c2ccccc2)c2ccccc2)/C=C\1C(=O)OC	none (no result: OPRM1-OPRD1 inv, MOR-DOR ag-1, HTR5A ag ctr, HTR5A inv ctr)
O=S(=O)(c1ccc(Br)cc1)N1CCCN(Cc2cccc(F)c2)CC1	none
Cc1cccc(CSCCNC(=O)COc2ccc(Cl)cc2)c1	HTR5A ag ctr 14 | MOR-DOR ag-2 inactive | HTR5A ag confirm inactive
COc1ccc2[nH]c3c(c2c1)CCNC3C1CC=C(C)CC1 (stereo not drawn)	HTR5A ag ctr 33.6 | MOR-DOR ag-2 inactive | HTR5A ag confirm 51.3
CC(=O)NC(=S)Nc1ccc(NC(=O)COc2ccc(Cl)cc2Cl)cc1	HTR5A ag ctr 26.9 | MOR-DOR ag-2 inactive | HTR5A ag confirm inactive
CC(=O)c1cccc(NC(=O)C2Cc3c(-c4ccc(Cl)cc4)ccnc3O2)c1 (stereo not drawn)	none (no result: OPRM1-OPRD1 inv, MOR-DOR ag-1, HTR5A ag ctr, HTR5A inv ctr)
O=C1CN(C(=O)NCC(=O)N[C@@H](Cc2ccccc2)C(=O)O)c2ccccc2N1	none
COc1ccc(S(=O)(=O)N2CC(=O)Nc3ccccc32)cc1Cl	none
CC(C)CNC(=O)C1(C)CCCN1C(=O)c1c(Cl)cccc1Cl (stereo not drawn)	none (no result: OPRM1-OPRD1 inv, MOR-DOR ag-1, HTR5A ag ctr, HTR5A inv ctr)
CC(C)C(OC(=O)CN1C(=O)c2ccccc2C1=O)C(=O)NC1CCCCC1 (stereo not drawn)	HTR5A ag ctr 14.8 | MOR-DOR ag-2 inactive | HTR5A ag confirm inactive
Cc1cccc(C)c1NC(=O)C(c1cccc2ccccc12)n1c(=O)c(-c2cc3ccccc3[nH]2)nc2ccccc21 (stereo not drawn)	none (no result: OPRM1-OPRD1 inv, MOR-DOR ag-1, HTR5A ag ctr, HTR5A inv ctr)
Cc1nc(-c2ccc(C#N)cc2)cs1	HTR5A ag ctr 15 | MOR-DOR ag-2 inactive | HTR5A ag confirm inactive
COc1ccc(NC(=O)C2Cc3c(-c4ccc(NC(C)=O)cc4)ccnc3O2)cn1 (stereo not drawn)	none (no result: OPRM1-OPRD1 inv, MOR-DOR ag-1, HTR5A ag ctr, HTR5A inv ctr)
COc1ccc2[nH]cc(CCNC(=O)Cc3ccc(Cl)cc3)c2c1	HTR5A ag ctr 17.2 | MOR-DOR ag-2 inactive | HTR5A ag confirm 37.2
COc1ccc(CC(=O)Nc2cccc(-c3nnc(-c4ccccc4)o3)c2)cc1OC	HTR5A ag ctr 16.2 | MOR-DOR ag-2 inactive | HTR5A ag confirm inactive
COc1ccc(OC)c(NC(=O)COC(=O)c2cc3c(s2)CCC3)c1	HTR5A ag ctr 14.8 | MOR-DOR ag-2 inactive | HTR5A ag confirm inactive
CCOC(=O)c1ccc(NS(=O)(=O)c2cc(-c3nnnn3CC)ccc2OC)cc1	HTR5A ag ctr 15.7 | MOR-DOR ag-2 19.6 | HTR5A ag confirm inactive
CC(=O)Nc1ccc(C2(c3ccc(NC(C)=O)cc3)C(=O)Nc3ccccc32)cc1	none
COc1ccc(-c2cc(-c3c(O)c(OC)c4occc4c3OC)[nH]n2)cc1	HTR5A ag ctr 15.0 | MOR-DOR ag-2 inactive | HTR5A ag confirm inactive
CN(C)Cc1nc2ccccc2c(=O)n1Cc1nc(-c2cc3ccccc3o2)cs1	HTR5A ag ctr 16.9 | MOR-DOR ag-2 inactive | HTR5A ag confirm inactive
Cc1cccc(C(=O)NCC(=O)N2CCCC2)c1	none
CC1(C)Cc2cccc(OCC(=O)Nc3ccc(S(N)(=O)=O)cc3)c2O1	HTR5A ag ctr 34.2 | MOR-DOR ag-2 inactive | HTR5A ag confirm inactive
Cc1ccc(C)c(S(=O)(=O)N/N=C/c2ccc(F)cc2)c1	HTR5A ag ctr 15.0 | MOR-DOR ag-2 inactive | HTR5A ag confirm inactive
CCCNC(=O)C1(C)CCCN(C(=O)c2ccc(F)cc2Cl)C1 (stereo not drawn)	none (no result: OPRM1-OPRD1 inv, MOR-DOR ag-1, HTR5A ag ctr, HTR5A inv ctr)
CCCCCOC(=O)Cn1c(=O)oc2ccccc21	none
CCCOc1ccccc1/C=C1\SC(N2CCCCC2)=NC1=O	HTR5A ag ctr 16.5 | MOR-DOR ag-2 inactive | HTR5A ag confirm 24.2
Cc1ccccc1C(=O)NNC(=O)c1cccc([N+](=O)[O-])c1	HTR5A ag ctr 16.6 | MOR-DOR ag-2 inactive | HTR5A ag confirm inactive
COc1ccc2c(c1)Cc1sc(NC(C)=O)nc1-2	HTR5A ag ctr 15.2 | MOR-DOR ag-2 inactive | HTR5A ag confirm inactive
CC(C)CC(N)c1csc(Nc2cc(Oc3ccccc3)ncn2)n1 (stereo not drawn)	none (no result: OPRM1-OPRD1 inv, MOR-DOR ag-1, HTR5A ag ctr, HTR5A inv ctr)
O=C(CN(c1ccc(F)cc1)S(=O)(=O)c1ccccc1)N1CCOCC1	none
CCNC(=O)C1(C)CCCN(C(=O)c2nc3ccccc3s2)C1 (stereo not drawn)	none (no result: OPRM1-OPRD1 inv, MOR-DOR ag-1, HTR5A ag ctr, HTR5A inv ctr)
CCOc1ccccc1NC(=O)CSc1nc2ccccc2nc1N1CCOCC1	none
CCOC(=O)N1CCN(C(=O)CCC(=O)N2CCOc3ccc(C)cc32)CC1	HTR5A ag ctr 21 | MOR-DOR ag-2 inactive | HTR5A ag confirm inactive

Compound activity (PubChem)
